# Assay results taken from publication PMC7862700, “An all-to-all approach to the identification of sequence-specific readers for epigenetic DNA modifications on cytosine”.
# Tests used:
# Assay in all cases: DAPPL (digital affinity profiling via proximity ligation, sequencing); 10 mM Tris-HCl pH 7.5, 50 mM NaCl, 1 mM DTT, 4% glycerol, room temperature, 30 min; GST-TFs on glutathione beads, 16-mer random dsDNA library, 0.1% formaldehyde crosslink after washing; high values mean tight binding
# Conditions in all cases: protein: recombinant; tags: N-terminal GST; dsDNA, one strand shown
# FLI1 = biological target: T1, FLI1 (Homo sapiens, UniProt Q01543 1-452)
# T1 sequence: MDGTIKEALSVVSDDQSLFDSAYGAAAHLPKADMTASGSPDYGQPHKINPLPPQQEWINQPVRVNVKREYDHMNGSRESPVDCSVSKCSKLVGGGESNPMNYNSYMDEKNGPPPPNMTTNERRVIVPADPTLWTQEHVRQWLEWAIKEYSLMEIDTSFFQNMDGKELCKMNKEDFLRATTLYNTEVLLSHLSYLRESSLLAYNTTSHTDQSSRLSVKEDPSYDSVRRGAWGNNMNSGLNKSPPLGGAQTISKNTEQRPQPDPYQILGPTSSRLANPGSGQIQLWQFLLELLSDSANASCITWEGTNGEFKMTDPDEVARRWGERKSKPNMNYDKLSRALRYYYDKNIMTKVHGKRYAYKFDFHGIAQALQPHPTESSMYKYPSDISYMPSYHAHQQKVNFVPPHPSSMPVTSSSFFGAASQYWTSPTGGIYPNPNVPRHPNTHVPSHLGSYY
# In short: (§1)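 Binding signal is defined as a hexamer's read frequency for one factor over its frequency for the tag-only sample. To obtain reads, GST-fused human transcription factors were expressed in yeast, captured on glutathione beads, barcoded with DNA and pooled with that sample. Pools met 200 nmole of a 16-mer random double-stranded DNA library in Tris/NaCl/DTT/glycerol buffer for 30 min at room temperature before washing, 0.1% formaldehyde crosslinking, proximity ligation (BsaI/T4 ligase, 1 h, 37 °C), PCR and Illumina NextSeq500 sequencing.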
# ELK1 = biological target: T2, ELK1 (Homo sapiens, UniProt P19419 1-428)
# T2 sequence: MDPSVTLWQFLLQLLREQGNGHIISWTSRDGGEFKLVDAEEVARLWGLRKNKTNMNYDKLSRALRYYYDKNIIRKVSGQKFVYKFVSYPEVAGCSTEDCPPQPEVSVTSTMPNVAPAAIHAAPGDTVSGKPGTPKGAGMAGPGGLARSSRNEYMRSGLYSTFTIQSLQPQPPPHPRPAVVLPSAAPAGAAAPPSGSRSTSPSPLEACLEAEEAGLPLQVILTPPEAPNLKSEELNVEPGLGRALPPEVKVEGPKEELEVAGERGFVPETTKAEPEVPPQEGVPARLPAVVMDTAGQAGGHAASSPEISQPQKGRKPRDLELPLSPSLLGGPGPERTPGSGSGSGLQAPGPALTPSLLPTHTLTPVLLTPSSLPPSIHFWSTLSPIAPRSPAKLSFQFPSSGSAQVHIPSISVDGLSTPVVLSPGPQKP
# In short: as §1
# GABPA = biological target: T3, GABPA (Homo sapiens, UniProt Q06546 1-454)
# T3 sequence: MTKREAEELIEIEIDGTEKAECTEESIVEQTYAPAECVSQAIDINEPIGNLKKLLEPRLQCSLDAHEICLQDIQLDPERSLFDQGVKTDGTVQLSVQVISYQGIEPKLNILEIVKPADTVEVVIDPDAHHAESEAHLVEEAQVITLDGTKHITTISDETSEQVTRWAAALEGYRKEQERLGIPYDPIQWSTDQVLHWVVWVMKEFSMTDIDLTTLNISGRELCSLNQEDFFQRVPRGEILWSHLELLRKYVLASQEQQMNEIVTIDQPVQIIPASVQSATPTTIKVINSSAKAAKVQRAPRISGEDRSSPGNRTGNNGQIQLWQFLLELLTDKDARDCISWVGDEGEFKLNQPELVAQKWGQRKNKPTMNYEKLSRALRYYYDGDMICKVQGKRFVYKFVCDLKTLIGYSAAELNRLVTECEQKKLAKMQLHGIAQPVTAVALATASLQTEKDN
# In short: as §1
# ERG = biological target: T4, ERG (Homo sapiens, UniProt P11308 1-479)
# T4 sequence: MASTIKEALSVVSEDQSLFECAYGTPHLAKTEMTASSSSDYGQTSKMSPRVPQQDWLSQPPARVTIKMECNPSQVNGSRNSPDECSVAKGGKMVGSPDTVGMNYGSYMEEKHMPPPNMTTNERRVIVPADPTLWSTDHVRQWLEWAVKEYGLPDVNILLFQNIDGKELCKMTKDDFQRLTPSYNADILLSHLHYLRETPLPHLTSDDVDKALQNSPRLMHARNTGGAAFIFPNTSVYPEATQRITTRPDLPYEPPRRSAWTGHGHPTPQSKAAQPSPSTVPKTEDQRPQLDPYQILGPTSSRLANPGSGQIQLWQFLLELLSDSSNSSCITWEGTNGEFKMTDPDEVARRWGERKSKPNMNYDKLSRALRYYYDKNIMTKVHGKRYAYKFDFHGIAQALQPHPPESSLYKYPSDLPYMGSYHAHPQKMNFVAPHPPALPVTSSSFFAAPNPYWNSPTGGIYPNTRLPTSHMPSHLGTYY
# In short: as §1
# ELF1 = ELF1 (Homo sapiens, UniProt P32519 1-619)
# Sequence of ELF1 (P32519 whole entry): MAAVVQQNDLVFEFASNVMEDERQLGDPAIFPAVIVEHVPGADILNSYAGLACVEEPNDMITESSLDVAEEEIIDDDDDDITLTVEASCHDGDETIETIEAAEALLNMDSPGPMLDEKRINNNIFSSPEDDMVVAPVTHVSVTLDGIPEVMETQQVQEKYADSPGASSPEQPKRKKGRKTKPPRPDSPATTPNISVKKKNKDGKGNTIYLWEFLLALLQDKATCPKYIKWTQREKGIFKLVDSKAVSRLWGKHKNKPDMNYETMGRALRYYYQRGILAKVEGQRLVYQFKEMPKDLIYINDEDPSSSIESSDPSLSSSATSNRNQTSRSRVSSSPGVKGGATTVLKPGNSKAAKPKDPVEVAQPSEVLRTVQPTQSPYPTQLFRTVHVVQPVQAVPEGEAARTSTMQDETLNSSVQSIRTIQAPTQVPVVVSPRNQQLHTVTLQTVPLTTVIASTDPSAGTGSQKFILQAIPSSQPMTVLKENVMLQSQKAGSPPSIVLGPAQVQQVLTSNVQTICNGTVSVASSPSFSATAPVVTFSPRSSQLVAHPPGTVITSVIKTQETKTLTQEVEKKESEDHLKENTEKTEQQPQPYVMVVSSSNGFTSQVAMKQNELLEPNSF
# In short: as §1
# EHF = biological target: T5, EHF (Homo sapiens, UniProt Q9NZC4 1-300)
# T5 sequence: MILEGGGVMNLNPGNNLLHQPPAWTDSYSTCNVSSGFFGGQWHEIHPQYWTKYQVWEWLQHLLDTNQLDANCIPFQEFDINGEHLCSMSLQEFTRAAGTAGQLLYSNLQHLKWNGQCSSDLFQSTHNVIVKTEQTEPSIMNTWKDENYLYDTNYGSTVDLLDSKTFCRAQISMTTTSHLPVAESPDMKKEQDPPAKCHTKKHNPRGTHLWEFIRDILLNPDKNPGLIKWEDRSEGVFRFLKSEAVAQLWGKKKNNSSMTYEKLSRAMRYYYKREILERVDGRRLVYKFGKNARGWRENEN
# In short: as §1
# SPI1 = SPI1 (Homo sapiens, UniProt P17947 1-270)
# In short: as §1
# SPIB = SPIB (Homo sapiens, UniProt Q01892 1-262)
# Sequence of SPIB (Q01892 whole entry): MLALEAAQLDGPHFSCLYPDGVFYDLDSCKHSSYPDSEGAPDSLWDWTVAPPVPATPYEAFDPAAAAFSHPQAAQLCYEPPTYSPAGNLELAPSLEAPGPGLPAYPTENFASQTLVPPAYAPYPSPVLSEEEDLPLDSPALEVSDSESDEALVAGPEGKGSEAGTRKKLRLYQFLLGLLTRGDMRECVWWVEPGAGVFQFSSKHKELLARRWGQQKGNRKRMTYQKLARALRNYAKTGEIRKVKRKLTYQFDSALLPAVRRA
# In short: as §1
# ELK3 = biological target: T6, ELK3 (Homo sapiens, UniProt P41970 1-407)
# T6 sequence: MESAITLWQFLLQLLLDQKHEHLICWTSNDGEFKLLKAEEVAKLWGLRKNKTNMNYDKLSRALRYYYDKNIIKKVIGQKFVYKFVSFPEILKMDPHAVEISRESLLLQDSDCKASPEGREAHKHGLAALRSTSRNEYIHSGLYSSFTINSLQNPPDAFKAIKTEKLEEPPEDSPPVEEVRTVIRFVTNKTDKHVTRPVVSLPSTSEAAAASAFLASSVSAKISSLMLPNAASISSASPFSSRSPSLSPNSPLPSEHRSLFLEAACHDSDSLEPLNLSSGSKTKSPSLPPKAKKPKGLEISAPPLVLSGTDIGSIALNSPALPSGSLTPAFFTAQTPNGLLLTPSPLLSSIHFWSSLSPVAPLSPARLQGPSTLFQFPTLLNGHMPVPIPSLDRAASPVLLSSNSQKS
# In short: as §1
Sequence,binding signal (FLI1),binding signal (ELK1),binding signal (GABPA),binding signal (ERG),binding signal (ELF1),binding signal (EHF),binding signal (SPI1),binding signal (SPIB),binding signal (ELK3)
CTAGAT,"1.13 fold enrichment (6-mer frequency, TF over GST control)","1.18 fold enrichment (6-mer frequency, TF over GST control)","1.23 fold enrichment (6-mer frequency, TF over GST control)","1.12 fold enrichment (6-mer frequency, TF over GST control)","1.15 fold enrichment (6-mer frequency, TF over GST control)","1.17 fold enrichment (6-mer frequency, TF over GST control)","1.2 fold enrichment (6-mer frequency, TF over GST control)","1.17 fold enrichment (6-mer frequency, TF over GST control)","1.16 fold enrichment (6-mer frequency, TF over GST control)"
CTTGGT,"1.63 fold enrichment (6-mer frequency, TF over GST control)","1.44 fold enrichment (6-mer frequency, TF over GST control)","1.55 fold enrichment (6-mer frequency, TF over GST control)","1.42 fold enrichment (6-mer frequency, TF over GST control)","1.46 fold enrichment (6-mer frequency, TF over GST control)","1.53 fold enrichment (6-mer frequency, TF over GST control)","1.4 fold enrichment (6-mer frequency, TF over GST control)","1.57 fold enrichment (6-mer frequency, TF over GST control)","1.66 fold enrichment (6-mer frequency, TF over GST control)"
CTGTTC,"1.47 fold enrichment (6-mer frequency, TF over GST control)","1.42 fold enrichment (6-mer frequency, TF over GST control)","1.38 fold enrichment (6-mer frequency, TF over GST control)","1.39 fold enrichment (6-mer frequency, TF over GST control)","1.38 fold enrichment (6-mer frequency, TF over GST control)","1.47 fold enrichment (6-mer frequency, TF over GST control)","1.42 fold enrichment (6-mer frequency, TF over GST control)","1.39 fold enrichment (6-mer frequency, TF over GST control)","1.47 fold enrichment (6-mer frequency, TF over GST control)"
CCTGTT,"1.79 fold enrichment (6-mer frequency, TF over GST control)","1.63 fold enrichment (6-mer frequency, TF over GST control)","1.73 fold enrichment (6-mer frequency, TF over GST control)","1.72 fold enrichment (6-mer frequency, TF over GST control)","1.75 fold enrichment (6-mer frequency, TF over GST control)","1.76 fold enrichment (6-mer frequency, TF over GST control)","2 fold enrichment (6-mer frequency, TF over GST control)","1.75 fold enrichment (6-mer frequency, TF over GST control)","1.94 fold enrichment (6-mer frequency, TF over GST control)"
CTGACT,"1.25 fold enrichment (6-mer frequency, TF over GST control)","1.26 fold enrichment (6-mer frequency, TF over GST control)","1.29 fold enrichment (6-mer frequency, TF over GST control)","1.22 fold enrichment (6-mer frequency, TF over GST control)","1.32 fold enrichment (6-mer frequency, TF over GST control)","1.31 fold enrichment (6-mer frequency, TF over GST control)","1.27 fold enrichment (6-mer frequency, TF over GST control)","1.43 fold enrichment (6-mer frequency, TF over GST control)","1.26 fold enrichment (6-mer frequency, TF over GST control)"
TTTATC,"1.25 fold enrichment (6-mer frequency, TF over GST control)","1.27 fold enrichment (6-mer frequency, TF over GST control)","1.25 fold enrichment (6-mer frequency, TF over GST control)","1.22 fold enrichment (6-mer frequency, TF over GST control)","1.21 fold enrichment (6-mer frequency, TF over GST control)","1.36 fold enrichment (6-mer frequency, TF over GST control)","1.26 fold enrichment (6-mer frequency, TF over GST control)","1.28 fold enrichment (6-mer frequency, TF over GST control)","1.37 fold enrichment (6-mer frequency, TF over GST control)"
CTAATC,"1.32 fold enrichment (6-mer frequency, TF over GST control)","1.39 fold enrichment (6-mer frequency, TF over GST control)","1.34 fold enrichment (6-mer frequency, TF over GST control)","1.32 fold enrichment (6-mer frequency, TF over GST control)","1.32 fold enrichment (6-mer frequency, TF over GST control)","1.35 fold enrichment (6-mer frequency, TF over GST control)","1.26 fold enrichment (6-mer frequency, TF over GST control)","1.45 fold enrichment (6-mer frequency, TF over GST control)","1.44 fold enrichment (6-mer frequency, TF over GST control)"
AAATCT,"1.28 fold enrichment (6-mer frequency, TF over GST control)","1.21 fold enrichment (6-mer frequency, TF over GST control)","1.23 fold enrichment (6-mer frequency, TF over GST control)","1.31 fold enrichment (6-mer frequency, TF over GST control)","1.3 fold enrichment (6-mer frequency, TF over GST control)","1.2 fold enrichment (6-mer frequency, TF over GST control)","1.14 fold enrichment (6-mer frequency, TF over GST control)","1.29 fold enrichment (6-mer frequency, TF over GST control)","1.22 fold enrichment (6-mer frequency, TF over GST control)"
